This note sets out measurements from PubChem BioAssay (NCATS).

Inconclusive results are not listed. The source made the active and inactive calls. Unless noted, calls come from the whole dose curve; as a rule, active = well fitted curve in the direction sought with a large enough effect; inconclusive = small, poorly fitted or top-dose-only effect, or another doubt; inactive = no such curve, though single readings can be large; an effect the other way counts as inactive or inconclusive.

In assay [1] the target is Lysosomal acid glucosylceramidase (Homo sapiens) (UniProt P04062). Put plainly: Glucocerebrosidase-p2 (AID 348; in the data active = potency below about 10 µM; note: potency is the fitted concentration of half-maximal effect). The following applies: purified GBA, blue fluorogenic substrate, 40 min. An outline of the steps:
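Normal human glucocerebrosidase (0.2 nM) with blue fluorogenic substrate (80 uM final) in citrate/phosphate pH 5.9 with 10mM sodium taurocholate, 0.01% tween-20; 40 min RT, NaOH/glycine stop; fluorescence Ex 365/Em 440; AC50 from a titration from 0.6 nM upwards.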

The nature of assay [2]: AP1 Signaling Pathway (AID 357; active = well fitted curve in either direction with a large enough effect, not every such curve was filed as active;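 note: ME-180 reporter cells stimulated with EGF at its EC50 level; % is set by controls: 0 for no effect and ±100 for the full control effect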). The following applies: ME-180 AP-1-bla reporter, EGF-induced, beta-lactamase ratio, 5 h; at 7.69 µM (top of the series) unless noted. Put shortly: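 Modulation of EGF-driven AP-1 transcription was assessed with a beta-lactamase reporter in ME-180 cells. Compound and EC50 EGF were co-incubated 5 hours at 37 °C before 2.5-hour CCF4 loading at room temperature and dual-emission reading.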

Assay [3] has as its target Cytochrome P450 1A2 (Homo sapiens) (UniProt P05177). Nature of the assay: p450-cyp1a2 (AID 410; calls by dose curve; note: potency is the fitted concentration of half-maximal effect). The following applies: recombinant CYP1A2, luciferin-ME demethylation, luminescence; series mostly up to 57 µM. An outline of the steps: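 O-Demethylation of luciferin 6' methyl ether by human CYP1A2 is monitored as luciferase luminescence. Substrate sits at Km (100uM); enzyme is 20nM. Values are scaled to 57 uM furafylline as maximal inhibition.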

Assay [4] is described as follows: NFAT Signaling Pathway (AID 444; active = well fitted curve in either direction with a large enough effect, not every such curve was filed as active;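 note: carbachol stimulus at about its EC50 of 1 µM final; % is set by controls: 0 for no effect and ±100 for the full control effect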). As to conditions: Jurkat NFAT-bla M1, carbachol, beta-lactamase ratio, 5 h; at 7.69 µM (top of the series) unless noted. An outline of the steps:
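Jurkat cells with NFAT-driven β-lactamase reporter and co-expressed M1 receptor, stimulated with carbachol (final 1 uM, ~EC50), compound titration, 5 h at 37 °C. CCF4 loaded 1 h at RT; 460/530 nm ratio gave %activity and AC50.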

Assay [5] is described as follows: Stat Signaling Pathway (AID 446; active = well fitted curve in either direction with a large enough effect, not every such curve was filed as active;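 note: ME-180 cervical cancer cells given 40 pM IL-6 alongside compound; SIE-controlled beta-lactamase reporter measured as 460/530 nm FRET emission ratio; % is set by controls: 0 for no effect and ±100 for the full control effect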). The following applies: ME-180 (cervical carcinoma) SIE beta-lactamase reporter, IL-6 stimulated, 5 h; at 7.69 µM (top of the series) unless noted. An outline of the steps: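 Compound effects on IL-6-induced STAT reporter activity were measured in ME-180 cells. After overnight culture, cells were co-treated with 40 pM IL-6 for 5 hrs before beta-lactamase substrate loading at room temperature.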

For assay [6], the target named is Glucocorticoid receptor (Homo sapiens) (UniProt P04150). Nature of the assay: GR-GFP Redistribution (AID 450;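 active = compounds whose dose series gives a full or clear partial fitted curve of increased nuclear translocation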; note: potency is the fitted concentration of half-maximal effect). As to conditions: U2OS GR-GFP nuclear translocation, laser cytometry, 2 h.
Chain of Glucocorticoid receptor (Homo sapiens) (P04150 whole entry, looked up): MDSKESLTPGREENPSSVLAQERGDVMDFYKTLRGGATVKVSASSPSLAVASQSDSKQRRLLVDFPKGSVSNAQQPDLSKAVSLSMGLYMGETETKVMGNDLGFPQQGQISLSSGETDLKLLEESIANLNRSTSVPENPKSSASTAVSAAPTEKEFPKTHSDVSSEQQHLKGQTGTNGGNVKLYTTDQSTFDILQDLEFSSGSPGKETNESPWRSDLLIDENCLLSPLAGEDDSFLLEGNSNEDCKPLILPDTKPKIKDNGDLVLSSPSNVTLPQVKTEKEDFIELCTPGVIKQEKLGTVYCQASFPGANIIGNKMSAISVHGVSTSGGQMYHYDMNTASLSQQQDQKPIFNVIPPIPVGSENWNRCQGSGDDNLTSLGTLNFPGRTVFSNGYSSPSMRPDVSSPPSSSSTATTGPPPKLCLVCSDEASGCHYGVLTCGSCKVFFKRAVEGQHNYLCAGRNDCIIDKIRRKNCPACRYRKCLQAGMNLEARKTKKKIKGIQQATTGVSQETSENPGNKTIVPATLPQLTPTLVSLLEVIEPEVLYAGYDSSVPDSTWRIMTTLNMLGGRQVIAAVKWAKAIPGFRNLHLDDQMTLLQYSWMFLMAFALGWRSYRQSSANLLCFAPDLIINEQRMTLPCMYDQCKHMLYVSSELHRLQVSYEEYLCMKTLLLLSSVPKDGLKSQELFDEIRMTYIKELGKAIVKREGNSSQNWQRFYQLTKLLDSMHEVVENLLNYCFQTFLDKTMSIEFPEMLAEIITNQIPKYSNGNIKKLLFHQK
Assay [7] shares this target. Nature of the assay: GR-EFC Redistribution (AID 451; calls by dose curve; note: potency is the fitted concentration of half-maximal effect). As to conditions: CHO-K1 GR-EFC translocation, beta-gal luminescence, 2 h. An outline of the steps:
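CHO-K1 cells expressing nuclear EA and GR-ED fragments of b-gal; compounds titrated up to 46 uM final, 2 h at 37 C. GR nuclear translocation read as complemented b-gal luminescence after 1 h RT detection.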

Assay [8] addresses Mitogen-activated protein kinase 10 (Mus musculus) (UniProt Q61831). Nature of the assay: JNK3 AlphaScreen Assay (AID 530; active = well fitted curve in either direction with a large enough effect, not every such curve was filed as active;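 note: kinase came from lysate of stimulated human HepG2 cells; signal reports phosphorylation of biotinylated GST-cJun 1-79 at Ser73 with 10 µM ATP; % is set by controls: 0 for no effect and ±100 for the full control effect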). The following applies: JNK3 lysate, c-Jun phosphorylation; series mostly up to 57.1 µM. An outline of the steps:
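Activity was read by AlphaScreen after JNK3-containing HepG2 lysate (cytokine pre-activated) phosphorylated biotinylated GST-cJun with 10 uM ATP at room temperature. Phospho-Ser73 cJun antibody with Protein-A acceptor beads provided detection.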
(Alpha assays give light when donor and acceptor beads are brought close together.)

In assay [9] the target is 3',5'-cyclic-AMP phosphodiesterase 4B (Homo sapiens) (UniProt Q07343). Nature of the assay: qHTS Assay for Inhibitors of PDE-IV (AID 607; active = well fitted activation curve with a large enough effect in the main read-out, with a control signal flat, not every such curve was filed as active; note: % of control where 0% means no effect). As to conditions: HEK293 ACTOne CNG channel cells, membrane potential fluorescence; series mostly up to 22.9 µM. An outline of the steps:
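ACTOne HEK293 cells carry a modified cAMP-gated CNG channel and express endogenous PDE4; plated 1000 cells/well, compounds up to 22.9 uM final. Membrane-potential dye fluorescence (ex 535/em 590) was read; parental cells received 10 uM forskolin + 100 uM RO 20-1724.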

The target of assay [10] is Cytochrome P450 3A4 (Homo sapiens) (UniProt P08684). Put plainly: qHTS Assay for Activators of Cytochrome P450 3A4 (AID 885). Note: nearly all actives have a fitted effect of over 65% in size. As to conditions: recombinant CYP3A4, Luciferin-PPXE luminescence, 60 min; series mostly up to 57.1 µM. Put shortly:
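CYP3A4 activity: Luciferin-PPXE O-dealkylation, 25uM substrate, 200mM KPO4, RT throughout. Read-out is luciferase luminescence; higher values reflect activation.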
In general terms: Quantitative high-throughput screening tests each substance at several concentrations.

The nature of assay [11]: qHTS Assay for Lipid Storage Modulators (AID 1519; calls by dose curve). As to conditions: Drosophila S3 cells, BODIPY lipid droplet/cell ratio, laser cytometry, cells loaded with oleic acid. Put shortly: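 Cells seeded at 5,000 per well were treated with compounds over a concentration series and loaded with oleic acid (400 uM, as added). Lipid droplet fluorescence (488 nm excitation, 500-530 nm channel) was read by laser-scanning cytometry and normalized to 20 uM Triacsin C.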

Assay [12] concerns the target Ubiquitin carboxyl-terminal hydrolase 1 (Homo sapiens) (UniProt O94782). Put plainly: Inhibitors of USP1/UAF1: Pilot qHTS (AID 504865).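 Note: rhodamine fluorescence freed from ubiquitin-rhodamine substrate followed over time; top concentration of the series differs between compounds; % is set by controls: 0 for no effect and ±100 for the full control effect; nearly all actives have a fitted effect of over 35% in size.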 As to conditions: purified USP1/UAF1, Ub-rhodamine cleavage fluorescence; series mostly up to 54.9 µM. An outline of the steps:
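Kinetic fluorescence assay: 1nM USP1/UAF1, 15 min compound preincubation, then 150nM Ub-Rho; 480/540 nm.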

The nature of assay [13]: Confirmatory qHTS for small molecule stabilizers of the endoplasmic reticulum resident proteome: Secreted ER Calcium Modulated Protein (SERCaMP) assay (AID 1508628). Note: nearly all actives have a fitted effect of over 40% in size. Note: potency is the fitted concentration of half-maximal effect. The following applies: SERCaMP secreted luciferase ER calcium/proteostasis reporter; series mostly up to 76.3 µM. Put shortly:
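Reporter secretion upon ER calcium depletion (100 nM thapsigargin, 4 h, 37C) is measured as medium luminescence with coelenterazine, after 16 h compound pretreatment of SH-SY5Y-GLuc-SERCaMP cells; primary at three concentrations up to 38.3 uM, follow-up at 11 (up to 76.6 uM).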

Assay [14] deals with Rap guanine nucleotide exchange factor 3 (Homo sapiens) (UniProt O95398). Put plainly: Confirmatory qHTS for antagonist of cAMP-regulated guanine nucleotide exchange factor 3 (EPAC1) (AID 1645880).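 Note: plate controls were DMSO only for no effect and full effect of the ATA control for full effect; nearly all actives have a fitted effect of over 55% in size.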 The following applies: EPAC1 Rap1B-BODIPY-GDP exchange, fluorescence; series mostly up to 115 µM. Put shortly:
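Released BODIPY-GDP fluoresces less than Rap1-bound BODIPY-GDP; the signal is followed at 480/540 nm at 5-min intervals over 30 min, after 5 min at room temperature. Reactions contain 100 nM EPAC1, 250 nM RAP1B-BODIPY-GDP and 50 uM GDP; results are normalized to ATA and DMSO.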

Assay [15] has the same target. Nature of the assay: Confirmatory qHTS for agonist of cAMP-regulated guanine nucleotide exchange factor 3 (EPAC1) (AID 1645881).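 Note: EPAC1 catalysed release of BODIPY-GDP from Rap1B seen as fluorescence loss; nearly all actives have a fitted effect of over 75% in size.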 The following applies: EPAC1 Rap1B BODIPY-GDP exchange fluorescence, 100% = cAMP control response; series mostly up to 154 µM.
Assay [16] deals with Dual specificity protein kinase CLK4 (Homo sapiens) (UniProt Q9HAZ1). Put plainly: qHTS Assay for Inhibitors of CDC-like Kinase 4 (Kinase-Glo Assay) (AID 1770). Note: nearly all actives have a fitted effect of over 65% in size. Note: potency is the fitted concentration of half-maximal effect. The following applies: recombinant Clk4, Kinase-Glo ATP depletion luminescence; series mostly up to 66.7 µM. An outline of the steps: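 Inhibition was judged from remaining ATP, measured by Ultra-Glo luciferase bioluminescence after Clk4 (25 nM) had acted on RS peptide at 1 uM ATP for 4.5 hours, room temperature.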
Chain of Dual specificity protein kinase CLK4 (Homo sapiens) (Q9HAZ1 whole entry, looked up): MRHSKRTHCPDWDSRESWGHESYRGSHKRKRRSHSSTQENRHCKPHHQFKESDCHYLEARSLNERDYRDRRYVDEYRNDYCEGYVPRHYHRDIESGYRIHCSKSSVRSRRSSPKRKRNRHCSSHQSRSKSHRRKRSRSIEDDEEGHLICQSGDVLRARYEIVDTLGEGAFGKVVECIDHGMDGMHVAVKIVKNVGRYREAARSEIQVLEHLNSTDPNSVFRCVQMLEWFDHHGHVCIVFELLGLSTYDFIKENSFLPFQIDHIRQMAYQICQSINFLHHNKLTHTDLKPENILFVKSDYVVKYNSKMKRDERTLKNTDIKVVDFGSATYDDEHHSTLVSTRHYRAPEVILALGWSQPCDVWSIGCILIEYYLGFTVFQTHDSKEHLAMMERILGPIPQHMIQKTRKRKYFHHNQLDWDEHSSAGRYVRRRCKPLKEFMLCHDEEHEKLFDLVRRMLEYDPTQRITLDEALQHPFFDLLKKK

For assay [17] the target is unchanged. Nature of the assay: qHTS Assay for Inhibitors of CDC-like Kinase 4 (ADP-FP Assay) (AID 1795). Note: nearly all actives have a fitted effect of over 60% in size. Note: potency is the fitted concentration of half-maximal effect. The following applies: Transcreener ADP fluorescence polarization; series mostly up to 50 µM. An outline of the steps: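 Inhibition of ADP formation by 6.25 nM Clk4 is measured using 1 uM ATP and 100 uM RS repeat peptide over one hour. Produced ADP displaces a fluorescent tracer from antibody, lowering polarization.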

A short description of assay [18]: Primary qHTS for small molecule stabilizers of the endoplasmic reticulum resident proteome: Secreted ER Calcium Modulated Protein (SERCaMP) assay (AID 1508630). Note: % is set by controls: 0 for no effect and ±100 for the full control effect. The following applies: SH-SY5Y GLuc-SERCaMP (Gaussia luciferase released on ER calcium loss) secretion, thapsigargin, luminescence; series mostly up to 38.4 µM. Put shortly: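 The SH-SY5Y reporter protocol was run at 3 concentrations up to 38.3 uM (primary) or 11 concentrations (follow-up): 16 h compound, 100 nM thapsigargin for 4 h, then extracellular luciferase luminescence.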

In assay [19] the target is Dual specificity protein kinase CLK4 (Homo sapiens) (UniProt Q9HAZ1). Nature of the assay: qHTS Assay for Inhibitors of CDC-like Kinase 4 (ADP-Glo Assay) (AID 1771). Note: % is set by controls: 0 for no effect and ±100 for the full control effect; nearly all actives have a fitted effect of over 70% in size. As to conditions: recombinant CLK4, ADP-Glo luminescence; series mostly up to 80 µM. Put shortly: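 Compounds are pin-transferred onto substrate mix (100 uM RS peptide, 1 uM ATP), then 25 nM Clk4 is added. After 1 hr at room temperature, ADP-Glo reagent runs 45 min, detection reagent 30 min, then luminescence is read.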

Chain of Cytochrome P450 1A2 (Homo sapiens) (P05177 whole entry, looked up): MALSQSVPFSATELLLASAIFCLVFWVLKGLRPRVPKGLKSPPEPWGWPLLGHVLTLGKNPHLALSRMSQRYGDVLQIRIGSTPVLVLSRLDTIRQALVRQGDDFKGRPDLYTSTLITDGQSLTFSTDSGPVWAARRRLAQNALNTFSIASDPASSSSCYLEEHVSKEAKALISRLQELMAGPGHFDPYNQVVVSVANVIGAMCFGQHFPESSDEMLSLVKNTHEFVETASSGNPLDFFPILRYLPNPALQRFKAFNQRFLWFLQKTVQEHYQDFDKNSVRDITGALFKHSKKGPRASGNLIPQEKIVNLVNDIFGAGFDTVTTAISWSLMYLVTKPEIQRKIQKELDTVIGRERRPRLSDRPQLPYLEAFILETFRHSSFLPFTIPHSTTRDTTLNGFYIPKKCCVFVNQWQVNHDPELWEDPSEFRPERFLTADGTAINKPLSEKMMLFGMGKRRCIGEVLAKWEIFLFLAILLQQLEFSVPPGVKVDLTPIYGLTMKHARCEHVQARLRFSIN
Chain of Lysosomal acid glucosylceramidase (Homo sapiens) (P04062 whole entry, looked up): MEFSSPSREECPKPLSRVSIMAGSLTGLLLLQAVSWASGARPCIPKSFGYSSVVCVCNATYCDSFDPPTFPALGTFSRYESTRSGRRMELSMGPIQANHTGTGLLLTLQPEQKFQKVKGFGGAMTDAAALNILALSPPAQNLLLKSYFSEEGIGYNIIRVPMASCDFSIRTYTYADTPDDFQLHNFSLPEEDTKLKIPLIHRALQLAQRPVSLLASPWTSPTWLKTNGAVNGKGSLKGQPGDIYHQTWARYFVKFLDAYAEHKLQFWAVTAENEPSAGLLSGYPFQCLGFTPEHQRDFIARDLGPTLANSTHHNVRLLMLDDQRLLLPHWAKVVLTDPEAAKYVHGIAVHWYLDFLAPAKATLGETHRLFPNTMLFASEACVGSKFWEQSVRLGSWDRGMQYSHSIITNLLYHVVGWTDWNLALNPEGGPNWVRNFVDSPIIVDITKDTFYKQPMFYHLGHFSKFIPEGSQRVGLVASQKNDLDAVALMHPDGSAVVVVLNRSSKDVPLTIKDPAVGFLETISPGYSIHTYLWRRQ
Chain of 3',5'-cyclic-AMP phosphodiesterase 4B (Homo sapiens) (Q07343 whole entry, looked up): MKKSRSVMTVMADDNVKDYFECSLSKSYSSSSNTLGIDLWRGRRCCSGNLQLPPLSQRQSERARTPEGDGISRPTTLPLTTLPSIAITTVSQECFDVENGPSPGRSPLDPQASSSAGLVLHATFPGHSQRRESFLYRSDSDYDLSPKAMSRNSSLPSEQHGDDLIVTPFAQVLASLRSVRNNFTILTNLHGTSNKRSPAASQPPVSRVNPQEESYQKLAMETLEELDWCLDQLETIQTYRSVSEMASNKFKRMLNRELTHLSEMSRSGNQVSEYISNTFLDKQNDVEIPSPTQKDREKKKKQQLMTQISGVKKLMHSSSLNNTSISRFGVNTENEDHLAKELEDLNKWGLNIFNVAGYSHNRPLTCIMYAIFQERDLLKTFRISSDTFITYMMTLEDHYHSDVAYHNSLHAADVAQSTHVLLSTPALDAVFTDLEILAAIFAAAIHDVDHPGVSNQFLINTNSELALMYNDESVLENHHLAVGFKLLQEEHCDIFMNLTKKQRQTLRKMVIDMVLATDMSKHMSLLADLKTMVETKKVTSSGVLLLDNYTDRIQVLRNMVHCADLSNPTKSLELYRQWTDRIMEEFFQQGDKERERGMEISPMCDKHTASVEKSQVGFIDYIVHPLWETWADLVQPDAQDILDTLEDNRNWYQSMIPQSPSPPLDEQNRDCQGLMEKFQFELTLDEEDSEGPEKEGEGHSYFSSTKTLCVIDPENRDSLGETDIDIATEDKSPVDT
Chain of Ubiquitin carboxyl-terminal hydrolase 1 (Homo sapiens) (O94782 whole entry, looked up): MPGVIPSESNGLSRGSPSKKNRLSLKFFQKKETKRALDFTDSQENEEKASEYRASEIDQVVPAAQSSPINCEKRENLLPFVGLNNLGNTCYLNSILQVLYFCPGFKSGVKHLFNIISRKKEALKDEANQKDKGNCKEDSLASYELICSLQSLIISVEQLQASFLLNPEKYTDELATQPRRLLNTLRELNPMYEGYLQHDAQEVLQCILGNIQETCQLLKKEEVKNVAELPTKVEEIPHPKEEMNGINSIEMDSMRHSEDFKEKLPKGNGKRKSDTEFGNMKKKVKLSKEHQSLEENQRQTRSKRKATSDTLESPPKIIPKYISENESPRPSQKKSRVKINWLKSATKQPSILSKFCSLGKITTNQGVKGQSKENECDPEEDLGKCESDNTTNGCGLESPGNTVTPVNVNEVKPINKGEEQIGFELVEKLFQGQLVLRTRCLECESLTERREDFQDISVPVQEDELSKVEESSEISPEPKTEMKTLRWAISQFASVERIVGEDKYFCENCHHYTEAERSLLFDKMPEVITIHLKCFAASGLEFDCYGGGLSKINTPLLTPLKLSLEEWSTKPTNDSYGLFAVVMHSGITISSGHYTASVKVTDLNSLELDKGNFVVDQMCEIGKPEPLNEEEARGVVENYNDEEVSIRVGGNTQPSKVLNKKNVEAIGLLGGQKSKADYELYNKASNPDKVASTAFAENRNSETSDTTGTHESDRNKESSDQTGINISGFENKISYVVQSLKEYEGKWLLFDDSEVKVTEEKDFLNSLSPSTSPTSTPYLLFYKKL
Chain of Cytochrome P450 3A4 (Homo sapiens) (P08684 whole entry, looked up): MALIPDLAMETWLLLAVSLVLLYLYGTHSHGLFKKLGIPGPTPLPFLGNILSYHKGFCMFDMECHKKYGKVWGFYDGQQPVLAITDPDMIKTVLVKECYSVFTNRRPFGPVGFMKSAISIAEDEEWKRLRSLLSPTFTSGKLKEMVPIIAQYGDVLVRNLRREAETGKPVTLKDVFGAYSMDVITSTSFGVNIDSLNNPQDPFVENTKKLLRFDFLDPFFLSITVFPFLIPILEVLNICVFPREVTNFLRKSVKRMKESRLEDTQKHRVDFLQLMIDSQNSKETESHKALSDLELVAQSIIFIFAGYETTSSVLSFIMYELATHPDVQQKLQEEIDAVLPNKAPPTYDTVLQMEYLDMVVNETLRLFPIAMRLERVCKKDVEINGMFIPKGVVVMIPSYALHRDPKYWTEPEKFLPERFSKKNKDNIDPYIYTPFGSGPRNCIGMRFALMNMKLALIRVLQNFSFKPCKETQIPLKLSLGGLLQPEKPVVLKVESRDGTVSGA

As for `N#Cc1cccc(-c2nc(N3CCNCC3)c3ccccc3n2)c1`, the Potency in [1] is > 11.4 µM (inactive); in assay [3], 2.51 µM (active); in assay [6], > 46 µM (inactive); in assay [7] it was > 46 µM (inactive); in assay [13], 11.2 µM (active). Moreover, the figures for the activity change, negative = inhibition in [2], in assay [4] and in [11] (at 57.5 µM (top of the series)) were 5.75% (inactive), 10.9% (inactive) and 6.61% (inactive), respectively. Besides, the activity, negative = inhibition in [5] is 11.7% (inactive). Moreover, the molecule was classed as inactive in assay [8]. For the same molecule, the Potency entry in assay [9], in assay [10] and in assay [12] was “inactive” each time. The max response in assay [11] (measured here: cell count channel max response) turned out to be 6.46%; in [11] (measured here: lipid channel max response), 11.8%.

For `Cc1ccc(P(=O)(CSC(=N)N)c2ccc(C)cc2)cc1`, the Potency entry in assay [13] and in assay [14] was “inactive” throughout. Besides, in assay [15], the molecule was called inactive.

For `CN(C)c1ncc2ncc(=O)n(CCc3ccccc3)c2n1`, the Potency in assay [1] was > 11.4 µM (inactive); in assay [3], 0.794 µM (active); in [6], > 9.22 µM (inactive); in [7], > 46 µM (inactive); in assay [16], 6.31 µM (active); in [17] it was 5.01 µM (active). In addition, the Potency in [13] is 39.8 µM (active). Also, the activity change, negative = inhibition in assay [2] was -21.4% (inactive); in assay [4], -10.8% (inactive). The activity, negative = inhibition in assay [5] was -10.8% (inactive). Besides, the call in assay [8] was inactive. In addition, the Potency result in [12] was “inactive”.

Consider `CN1C(=O)N(C)C2=NNC=NC2(O)C1=O` (stereo not drawn), for which the Potency result in assay [18] is “inactive”.

As for `COC(=O)[C@H]1Cc2c([nH]c3ccccc23)CN1C(=O)COc1ccc2c(C)cc(=O)oc2c1`, the Potency result in assay [18] was “inactive”.

On to `c1ccc2c(N3CCNCC3)nc(-c3ccc4c(c3)OCO4)nc2c1`, for which the Potency in [1] was > 11.4 µM (inactive); in assay [3] it was 12.6 µM (active); in assay [7], > 46 µM (inactive); in assay [13], 20 µM (active). Further, the activity change, negative = inhibition in assay [2] was 14.9% (inactive); in assay [4] it was 11.9% (inactive). Also, the activity, negative = inhibition in [5] is 7.14% (inactive). The call in assay [8] was inactive. For the same molecule, the Potency entry in assay [9] and in [10] was “inactive” throughout.

As to `Cc1cn2c(=O)c3ccccc3nc2n2c(=O)c3ccccc3nc12`, in [18], the Potency result is “inactive”.

As for `O=C(c1ccco1)N1CCC[C@@]2(CCN(c3ccncc3)C2)C1`, the Potency in assay [1] was > 11.4 µM (inactive); in assay [3], 12.6 µM (active); in assay [7], > 46 µM (inactive); in assay [13] it was 28.2 µM (active). The activity, negative = inhibition in assay [5] is 1.83% (inactive). Further, in [8], the molecule was called inactive. Besides, the Potency entry in [9] and in [10] was “inactive” each time.

In the case of `O=c1c(-c2cccs2)nc2cnc(N3CCNCC3)nc2n1CCc1ccccc1`, the Potency was > 11.4 µM (inactive) in assay [1], > 9.22 µM (inactive) in [6] and > 46 µM (inactive) in assay [7]. Also, in assay [2], the activity change, negative = inhibition is 82.5% [activator] (active). Also, the Potency result in [9], in assay [16], in assay [17], in assay [12] and in [13] was “inactive” in each case.

Consider `COCCn1c(=O)c(-c2cn(C)c3ccccc23)nc2cnc(N3CCNCC3)nc21`, for which the Potency in assay [1] was > 11.4 µM (inactive); in assay [3], 12.6 µM (active); in assay [6] it was > 9.22 µM (inactive); in assay [7], > 46 µM (inactive). Also, the figures for the activity change, negative = inhibition in assay [2] and in assay [4] were 16% (inactive) and 18.5% (inactive), respectively. Moreover, the call in assay [8] was inactive. Besides, the Potency result in assay [9], in [10], in assay [16], in [19], in assay [17] and in assay [12] was “inactive” throughout.
